From ChEMBL document CHEMBL3988442, “University of Dundee, Small-Polar-MMV Screening Library” (2021)
The campaign covered roughly 69,000 compounds. About 950 (1.4%) showed an effect of 50% or more. What follows is part of a selection rich in strong results, with near analogues and random picks from the rest.

System: Mycobacterium tuberculosis
Assay: Cornell M. t heat shock assay; note: in the data most compounds retested in dose-response had high values
Format: functional, organism-based
Design: dose or concentration left out as unconfirmed

SMILES	Percent Effect
Cc1nc(CN2CCCC2c2ccsc2)nc2ccccc12 (configuration not stated)	40.46%
O=C(O)C(F)(F)F.O=C1[C@H]2CN(C(=O)[C@H]3CCCO3)C[C@H]2CN1CCN1CCCC1	-0.06274%
Cl.c1cncc(CNc2cncc(C3CCCN3)n2)c1 (configuration not stated)	-18.35%
CCOc1ccc2nc(CN3CCOC(CN)C3)ccc2c1 (configuration not stated)	16.64%
CCS(=O)(=O)N1CC[C@H]2CO[C@H](CN(C)C)[C@H]2C1.O=C(O)C(F)(F)F	-39.84%
Cc1ccc(C(=O)N2CCC3(CC2)CN(CCN(C)C)C(=O)O3)c(F)c1	97.5%
CS(=O)(=O)N1CCC(C(=O)NC(Cc2ccsc2)c2ccccn2)CC1 (configuration not stated)	-2.015%
Cc1ccc(N2CCC(c3[nH]ncc3Cc3ccccc3)CC2)nn1	102.6%
Fc1ccccc1CC1CCN(Cc2nccs2)CC1	7.97%
Fc1cnc(N2CCCC3(CN(Cc4ccncc4)CCO3)C2)nc1.O=C(O)C(F)(F)F.O=C(O)C(F)(F)F (configuration not stated)	10.78%
CCCC(=O)N1CCC(c2cc3cccnc3c(O)n2)CC1	-11.07%
O=C(CN1C(=O)CCNC1=O)N1CCC(c2ccc(F)cc2)C1 (configuration not stated)	18.83%
N#CC1CCCN(c2nc(-c3ccccc3)nc3c2CCNCC3)C1 (configuration not stated)	-9.181%
Cn1cccc1C1CCCN1Cc1noc(C(C)(C)C)n1 (configuration not stated)	-40.09%
CN(C)C(=O)Cc1ccccc1NCc1cccc(F)c1F	-10.01%
CC(Cn1cccn1)NCc1csc(-c2ccccc2F)n1 (configuration not stated)	54.47%
COCCN1CCOCC2(CCCN(Cc3cccc(F)c3)C2)C1.O=C(O)C(F)(F)F.O=C(O)C(F)(F)F (configuration not stated)	-14.36%
CC(NCCCN1CCCC1=O)c1ccc(F)cc1N(C)C (configuration not stated)	87.91%
Cc1cccc(CN2CC[C@H]3O[C@H](C(=O)Nc4cnccn4)CC[C@H]32)n1.O=C(O)C(F)(F)F.O=C(O)C(F)(F)F	-10.98%
CC(=O)N1CCC2(CC1)CN(C(=O)[C@@H]1CSCN1)c1ccc(Cl)cc12.O=C(O)C(F)(F)F	52.14%
Cc1nc(CN2CCCC2Cn2cncn2)nc2ccccc12 (configuration not stated)	19.17%
O=C(O)C(F)(F)F.O=C(c1cccnc1)N1CCc2ncnc(C3CCOC3)c2CC1 (configuration not stated)	8.544%
Cc1cccnc1N1CC2(CCN(Cc3cnn(C)c3)C2)C1.O=C(O)C(F)(F)F.O=C(O)C(F)(F)F	-17.77%

SMILES	Percent Effect
O=C(C[C@@H]1COC[C@H]2CN(CC3CC3)C[C@@H]12)NCc1cccnc1.O=C(O)C(F)(F)F.O=C(O)C(F)(F)F	9.594%
CC(=O)N1CCCC1c1csc(Nc2cnccn2)n1 (configuration not stated)	-5.066%
Cl.Cl.c1ccc2c(c1)C(NC1CCCC1)CC21CCNCC1 (configuration not stated)	-6.748%
CN(C)CCN1CCCC12CCN(C(=O)c1ccco1)CC2.O=C(O)C(F)(F)F.O=C(O)C(F)(F)F	-2.887%
Fc1cccc(Cl)c1CNCCOc1ccccn1	-12.87%
CCCN(Cc1cnc2ccccc2n1)Cc1ccccc1OC	19.04%
Cl.O=C(N[C@@H]1CN[C@H]2CCCO[C@H]21)c1cnccn1	-42.37%
CC(C)Cn1ccnc1CNC(=O)NC(C)c1nccs1 (configuration not stated)	55.14%
CN(C)C(=O)CO[C@@H]1CC[C@H]2[C@H]1OCCN2c1ncc(F)cn1.O=C(O)C(F)(F)F	7.03%
Cc1ccc(C(=O)N2CCC3(CC2)CN(c2ccccn2)CCO3)cc1.O=C(O)C(F)(F)F	-9.264%
Cc1ccccc1C1CCN(CCNC(=O)CS(C)(=O)=O)C1 (configuration not stated)	-16.65%
Cc1cccnc1NCCNc1cc(C(C)C)nc2ccnn12	97.5%
CC(Cn1cccn1)NCc1csc(Cc2ccccc2)n1 (configuration not stated)	103.2%
O=C(NCc1ccccn1)[C@@]12CCO[C@@H]1CCN(Cc1ccccn1)C2.O=C(O)C(F)(F)F.O=C(O)C(F)(F)F.O=C(O)C(F)(F)F	19.83%
CCOC(=O)N1CC(=O)N(CCc2ccccc2)CC(O)C1 (configuration not stated)	15.03%
C[C@H]1C(=O)NC[C@H]2CN(CCc3ccccc3)C[C@H]21.O=C(O)C(F)(F)F	-3.474%
Cn1ccc(-c2cc(C(=O)N3CCC(C(N)=O)CC3)c3ccccn23)n1	6.568%
Cc1ccc(Cl)cc1N1CCC(CNC(=O)Cn2cccn2)C1 (configuration not stated)	6.122%
CC(C)c1cnc(CNc2c(F)cccc2-n2cccn2)o1	8.854%
COc1cc(C)sc1C(=O)NCCNc1ccccc1	57.16%
CCCc1nc(N2CCCC(CCOC)C2)c2cnn(C)c2n1 (configuration not stated)	-22.83%
O=C(NCCc1cccs1)[C@H]1CO[C@H]2CCN(C3CCC3)C[C@H]2C1.O=C(O)C(F)(F)F	6.34%
Cc1ccc(OCCN(C)Cc2nccn2C)c(C)c1	55.39%

SMILES	Percent Effect
O=C(CN1CCOC(CNc2cccnn2)C1)NCc1ccccn1 (configuration not stated)	-12.01%
CCN(CC)Cc1cn2c(n1)CN(Cc1c(C)noc1C)CC2.O=C(O)C(F)(F)F.O=C(O)C(F)(F)F	-4.28%
CCN(C)S(=O)(=O)N1CCCC(c2nc(-c3ccccc3)c[nH]2)C1 (configuration not stated)	14.48%
COc1cc(CN2CCCC2)ccc1Oc1ncccc1C(F)(F)F	-12.36%
CN(C)CCN1CCC2(CCN(C(=O)c3cccc(F)c3)CC2)C1=O.O=C(O)C(F)(F)F	-26.99%
O=C(O)C(F)(F)F.O=C1N(CC2CC2)CCC12CCN(c1ncccn1)CC2	-22.74%
c1ccc2c(c1)OCCCC2NCc1nnc2n1CCCCC2 (configuration not stated)	7.956%
O=C(Nc1ccccc1)N1C(CO)[C@]2(O)CC[C@H]1CC2 (some centres not stated)	-13.23%
CC(=O)N1N=C(c2ccccc2)OC1C(=O)NCCc1ccc(O)cc1 (configuration not stated)	53.53%
COCC1CN(S(=O)(=O)N(C)C)Cc2ncn(CC3CC3)c21.O=C(O)C(F)(F)F (configuration not stated)	-32.61%
CCn1cc2c(n1)CN(Cc1nccs1)CC2COCC1CC1.O=C(O)C(F)(F)F (configuration not stated)	3.982%
Cn1cnc2c1CCN(Cc1csc(-c3ccccc3)n1)C2	-8.138%
CN1CC(=O)N(c2ccccc2)CC12CCN(CC1CCOCC1)C2.O=C(O)C(F)(F)F.O=C(O)C(F)(F)F (configuration not stated)	3.802%
CC(=O)Nc1nc(C(=O)NC(C)c2ccc(F)cc2)cs1 (configuration not stated)	8.426%
Cc1ccc(N2N=C(C(=O)NCC3CC3)S(=O)(=O)c3cccnc32)cc1	9.457%
CN(Cc1cccc2cccnc12)C1CCS(=O)(=O)C1.O=C(O)CC(O)(CC(=O)O)C(=O)O (configuration not stated)	-10.77%
CCOC1COC2(CCN(Cc3ccc(C)cc3)CC2)C1.O=C(O)C(F)(F)F (configuration not stated)	-2.769%
CC1CN(CC(=O)NCCc2ccccc2)CCN1c1nccs1 (configuration not stated)	-17%
CCC(CN1CCCC1)n1cncc1-c1cnn(-c2ccccc2)c1.Cl (configuration not stated)	-7.106%
Cc1cccnc1C(Cc1ccsc1)NCc1cnc(N(C)C)nc1 (configuration not stated)	69.2%
CN(C)C(=O)c1ccc2c(c1)N(C)C(CC(=O)NCc1ccno1)CO2 (configuration not stated)	79.27%
